For some assays here: Potency and affinity values are given separately. Activity calls are given as the source filed them.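 Rule for the calls, unless noted: active = fitted half-maximal concentration within the tested dose range, moderate curve steepness, a statistically real signal drop, and little compound fluorescence or tag-binding interference; inactive = the rest.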
Columns and labels:
[1] = biological target: Cell division control protein 42 homolog (Homo sapiens) (UniProt P60953); assay: activated mutant Cdc42 GTP-binding inhibitors, dose response, biochemical, multiplex bead flow cytometry, Bodipy-FL-GTP (AID 1333)
[2] = biological target: Cell division control protein 42 homolog (Homo sapiens) (UniProt P60953); assay: wildtype Cdc42 GTP-binding inhibitors, dose response, biochemical, multiplex bead flow cytometry, Bodipy-FL-GTP (AID 1334;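 active = fitted half-maximal concentration within the tested range, moderate curve steepness, significant signal drop, and little compound fluorescence or bead-linkage interference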); conditions: bead-based flow cytometry, Bodipy-FL-GTP binding to GST-Cdc42; at 100 µM (top of the series) unless noted
[3] = biological target: GTPase HRas (Homo sapiens) (UniProt P01112); assay: inhibitors of GTP binding to wildtype Ras, dose response, biochemical, multiplex bead flow cytometry (AID 1335;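 active = fitted half-maximal concentration within 10 nM to 100 µM, steepness 0.5 to 2, significant signal drop, low assay interference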); conditions: bead-based flow cytometry, Bodipy-GTP binding to GST-Ras; at 100 µM (top of the series) unless noted
[4] = tested on: Ras-related protein Rab-7a (dog), GTP binding; assay: Rab7 GTP binding inhibitors, potency, dose response, biochemical, wildtype, multiplex bead flow cytometry (AID 1336; call rule not given here)
[5] = biological target: Ras-related C3 botulinum toxin substrate 1 (Homo sapiens) (UniProt P63000); assay: wildtype Rac1 GTP binding inhibitors, dose response, biochemical, multiplex bead flow cytometry (AID 1340;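 active = dose curve with midpoint inside tested range, moderate steepness, plateau gap beyond fit error, low compound glow and bead-link interference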); conditions: GST-Rac1 beads, Bodipy-FL-GTP binding; at 100 µM (top of the series) unless noted
[6] = biological target: GTPase HRas (Homo sapiens) (UniProt P01112); assay: activated Ras mutant GTP binding inhibitors, dose response, biochemical, multiplex bead flow cytometry (AID 1341;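 active = dose-response curve with midpoint inside the tested range, moderate steepness, significant amplitude and little compound fluorescence or bead-attachment interference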;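 note: GST-tagged constitutively activated Ras mutant immobilized on beads and multiplexed with other GTPases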)
[7] = RPL19A-GFP modulators, yeast TOR pathway, confirmation, cell-based, S. cerevisiae, flow cytometry, cherry picks, mother/daughter gates (AID 2270;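 active = GFP response below 50% of the DMSO control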); conditions: S. cerevisiae RPL19A-GFP strain, 3 h, at 10 µM, stronger effect = lower value, 100 = same GFP as DMSO wells
[8] = LAP4-GFP expression modulators in yeast, confirmation, cell-based, cherry picks, flow cytometry, mother/daughter gates (AID 2271;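 active = GFP response above 150% of the DMSO control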;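 note: ratio of sample to DMSO plate mean so 100% equals DMSO level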); conditions: S. cerevisiae LAP4-GFP strain, 3 h, at 10 µM, stronger effect = higher value, 100 means same as DMSO control
[9] = modulators of MEP2-GFP levels in yeast, confirmation, S. cerevisiae, flow cytometry GFP, cherry picks (AID 2272;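 active = GFP response above 150% of the DMSO control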;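 note: ratio of well signal to plate DMSO mean so 100% equals DMSO level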); conditions: S. cerevisiae MEP2-GFP strain, 3 h, at 10 µM, stronger effect = higher value
[10] = AGP1-GFP expression modulators, hit retest, confirmation, cell-based, flow cytometry, S. cerevisiae, cherry picks (AID 2273;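 active = GFP response above 150% of the DMSO level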;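 note: median GFP channel fluorescence over the whole cell population gate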); conditions: S. cerevisiae AGP1-GFP strain, 3 h, at 10 µM
[11] = modulators of CIT2-GFP expression in yeast, confirmation, S. cerevisiae, GFP fusion, cherry picks, mother/daughter gates (AID 2274;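 active = GFP response above 150% of the DMSO level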); conditions: S. cerevisiae CIT2-GFP strain, flow cytometry, 3 h, at 10 µM, stronger effect = higher value
[12] = measured here: daughter cell gate
[13] = measured here: mother cell gate
[14] = measured here: daughter cell gate response
[15] = measured here: mother cell gate response

Cell division control protein 42 homolog (Homo sapiens), sequence (P60953 whole entry, looked up): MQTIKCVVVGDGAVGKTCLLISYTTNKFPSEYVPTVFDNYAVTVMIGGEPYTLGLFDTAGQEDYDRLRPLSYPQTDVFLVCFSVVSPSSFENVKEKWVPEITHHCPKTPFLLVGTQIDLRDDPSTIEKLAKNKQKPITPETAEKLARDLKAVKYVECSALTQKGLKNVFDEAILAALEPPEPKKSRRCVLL
GTPase HRas (Homo sapiens), sequence (P01112 whole entry, looked up): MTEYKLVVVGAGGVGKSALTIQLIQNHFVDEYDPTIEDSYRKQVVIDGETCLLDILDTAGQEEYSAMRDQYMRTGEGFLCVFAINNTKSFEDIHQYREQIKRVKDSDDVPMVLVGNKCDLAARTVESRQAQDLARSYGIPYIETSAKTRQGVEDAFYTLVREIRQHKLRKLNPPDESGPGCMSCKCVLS

Row | Compound | outcome [1] | fluorescence, percent of control (lower = inhibition) [2] | GTP binding, percent of control [3] | outcome [4] | GTP binding signal, raw median fluorescence (lower = inhibition) (MCF (arbitrary fluorescence units)) [5] | outcome [6] | GFP response vs DMSO [7] | GFP response vs DMSO [7, 12] | GFP response vs DMSO [7, 13] | GFP response relative to DMSO [8] | GFP response relative to DMSO [8, 14] | GFP response relative to DMSO [8, 15] | GFP response vs DMSO [9] | GFP response, % of DMSO [10] | GFP response, % of DMSO [11] | GFP response, % of DMSO [11, 12] | GFP response, % of DMSO [11, 13]
1 | CCOC(=O)N1CCN(C(=O)CCc2ccc(S(=O)(=O)NCCc3ccccc3)cc2)CC1 | inactive | 48.3% | 57.7% | inactive | 0 | inactive | 99.3% (inactive) | 100% | 97.8% | 95.3% (inactive) | 99% | 94.4% | 101% (inactive) | 108% (inactive) | 100% (inactive) | 101% | 100%
2 | COc1cc(/C=C2/SC(=Nc3ccc(O)cc3)NC2=O)cc(OC)c1O | inactive | 39.8% | 84.1% | inactive | 231 | inactive | – | – | – | – | – | – | – | – | – | – | –
3 | CN(C)c1ccc(/C=C/C(=O)c2cccc(Br)c2)cc1 | inactive | 120% | 213% | inactive | 225 | inactive | 104% (inactive) | 105% | 104% | 99.5% (inactive) | 97.5% | 102% | 112% (inactive) | 94% (inactive) | 98.8% (inactive) | 97.4% | 98.1%
4 | CC(C)NC(=O)C12CC3CC(C1)CC(n1cnc(Cl)n1)(C3)C2 | inactive | 41.5% | 89.6% | inactive | 319 | inactive | – | – | – | – | – | – | – | – | – | – | –
5 | O=C(O)c1cn(CCOc2ccccc2)c2ccccc12 | inactive | 76.5% | 92.7% | inactive | – | inactive | – | – | – | – | – | – | – | – | – | – | –
6 | O=C1c2ccccc2-c2onc3ccc(Oc4ccccc4)c1c23 | inactive | 27.9% | 46.3% | inactive | 183 | inactive | 86.5% (inactive) | 86.6% | 85.9% | 147% (inactive) | 136% | 150% | 113% (inactive) | 84.3% (inactive) | 95.2% (inactive) | 94.8% | 94.4%

Reference: PubChem BioAssay
